Screening data (PubChem)
D1 antagonist – blocks dopamine activation of the human D1 receptor; P21728; HEK293 TREx D1 cells, calcium flux, dopamine EC80; active compounds read low; activity change, negative = inhibition, % at 10 µM; hit rate 3.2% among 360,000; AID 504652; in the data active means activity change below about -30%
Target sequence (P21728 whole entry, looked up): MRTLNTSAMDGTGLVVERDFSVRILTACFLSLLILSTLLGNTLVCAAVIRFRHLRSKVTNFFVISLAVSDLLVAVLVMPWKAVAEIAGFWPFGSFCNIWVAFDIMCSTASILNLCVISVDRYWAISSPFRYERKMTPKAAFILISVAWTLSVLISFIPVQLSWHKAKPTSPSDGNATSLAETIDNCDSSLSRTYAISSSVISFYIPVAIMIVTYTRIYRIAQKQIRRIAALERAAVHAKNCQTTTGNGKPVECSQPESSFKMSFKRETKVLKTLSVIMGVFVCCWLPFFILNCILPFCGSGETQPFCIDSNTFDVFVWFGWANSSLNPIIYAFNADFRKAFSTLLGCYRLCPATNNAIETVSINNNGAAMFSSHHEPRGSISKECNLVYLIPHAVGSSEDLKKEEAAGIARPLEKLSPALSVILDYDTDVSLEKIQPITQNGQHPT
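Kinetic fluorescence of a calcium dye serves as the read-out. D1-expressing Hek293 Trex cells, induced overnight at 30 C, are exposed to compound for 180 s before an EC80 dopamine addition, then read 180 s further.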
TRHR PAM – allosterically enhances the human TRH receptor. P34981. TRHR cells, fluo-8 calcium fluorescence, EC20 TRH enhancement. enhancement, % at 2 µM. hit rate 0.66% among 360,000; in the data active means enhancement above about 30%
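TRHR-expressing cells loaded with fluo-8 calcium dye were read kinetically (ex 480/em 530) during compound addition, then stimulated with an EC20 of TRH (10 nM final). Enhancement of the Gq-mediated intracellular calcium response was scored.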
D1 potentiator – potentiators of human D1 dopamine receptor. potentiation, % at 10 µM. HEK293 TREx D1 cells, calcium flux, dopamine EC20 potentiation. P21728. hit rate 0.036% among 360,000. AID 504651; in the data active means potentiation above about 30%
TRHR ag – agonists of human TRH receptor | activation, % at 2 µM | hit rate 0.18% among 360,000 | P34981 | TRHR cells, calcium flux fluo-8, FDSS agonist mode
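In this calcium-flux screen, cells bearing human TRHR are dye-loaded with fluo-8, baselined for 10 cycles, then exposed to library compounds; positive kinetic calcium responses during the agonist phase mark hits, with TRH as control.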
LDHA block – LDHA (human) enzyme inhibition; purified LDHA, NADH/diaphorase-resazurin fluorescence; active compounds read low; activity change, % (values are at about 110 or 230 µM); hit rate 0.15% among 480,000; in the data active means activity change below about -30%
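Remaining NADH was detected by diaphorase (0.133 mg/mL) converting 37 µM resazurin to fluorescent resorufin, read at 0 and 20 minutes. The preceding 5-minute room-temperature reaction used 2 nM LDHA, 0.2 mM sodium pyruvate and 0.06 mM NADH at pH 7.4.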
D1 ag – agonists of human D1 dopamine receptor; HEK293 T-REx D1 cells, calcium flux, agonist mode; activation, % at 2 µM; hit rate 1% among 360,000; AID 504660
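Tetracycline-induced HEK293 TREx D1 cells, force-coupled to calcium signalling, were dye-loaded with a no-wash calcium kit. Compound was pin-added after a 10 s baseline. Fluorescence was read kinetically at 1 cycle/s for 180 s, with calcium rises flagged as agonism.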
Large screens that a line does not name were inactive; ! = a repeat was not active. Only some compounds are listed: those with a hit (about 3.6% of all), similar ones and a draw of the others. Unless noted, no stated cut-off is given here; in the data, active means activation above about 30%; inactive means the rest.

Cc1ccc(C(=O)N/C(=C/c2cccc([N+](=O)[O-])c2)C(=O)NC(C)C)cc1	none
CC(C)Cc1ccc(C(C)NC(=O)c2ccc(CN3CCCC3)cc2)cc1 (stereo not given)	none (no result: D1 antagonist, TRHR PAM, D1 potentiator, TRHR ag, D1 ag)
Cc1oc2c(C)c(O)ccc2c(=O)c1-c1cnn(-c2ccccc2)c1	D1 antagonist -37
Cc1ccc2occ(/C=N/NC(=O)c3ccncc3)c(=O)c2c1	D1 antagonist -33.8
O=C(COc1ccc(C(=O)c2ccccc2)cc1)NC1CCCCC1	D1 antagonist -31
CC1CCc2sc(C(=O)Nc3ccc(N4CCOCC4)cc3)cc2C1 (stereo not given)	none
O=C(CCc1nc2ccccc2s1)NCCc1ccccc1F	none (no result: D1 antagonist, TRHR PAM, D1 potentiator, TRHR ag, D1 ag)
CC(C)(C)OC(=O)N1CCC(c2c(C(=O)Nc3cccc(C(F)(F)F)c3)cnn2-c2ccc(F)cc2F)CC1	none
Cc1noc(NS(=O)(=O)c2ccc(NC(=O)c3nn(-c4ccc(F)cc4)ccc3=O)cc2)c1C	none
COc1cc(OC)cc(C(=O)N2CCN(C3CCN(Cc4ccccc4)CC3)CC2)c1	LDHA block -31
COc1cccc(C(=O)NCC(=O)OCC(=O)C(C)(C)C)c1	none
O=C(Nc1ccc(S(=O)(=O)Nc2cnc3ccccc3n2)cc1)c1ccncc1	none (no result: D1 antagonist, TRHR PAM, D1 potentiator, TRHR ag, D1 ag)
Cc1nonc1OCCN1CCN(c2ccc([N+](=O)[O-])cc2)CC1	D1 antagonist -40
C=CCc1cccc(/C=N/n2cnnc2)c1O	TRHR PAM 32
Cc1cccc(C(=O)NC(=S)NCc2ccccc2)c1	none (no result: D1 antagonist, TRHR PAM, D1 potentiator, TRHR ag, D1 ag)
CCOc1ccc2c(c1)cc(C(=O)Nc1ccc(F)cc1)n2C	none (no result: D1 antagonist, TRHR PAM, D1 potentiator, TRHR ag, D1 ag)
S=C(Nc1ccccc1)NC1CCN(Cc2ccccc2)CC1	none
COc1ccc2cc(C(C)C(=O)NC3CCCCC3C)ccc2c1 (stereo not given)	none (no result: D1 antagonist, TRHR PAM, D1 potentiator, TRHR ag, D1 ag)
CCOC(=O)N1CCC(NC(=O)C2CCN(S(=O)(=O)c3cccc4cccnc34)CC2)CC1	none
COc1cccc(CN2CCN(C(=O)c3ccc(-c4ccccc4)cc3)CC2)c1OC	D1 antagonist -37
COc1ccc(S(=O)(=O)N2CCN(C)CC2)cc1NC(=O)c1ccccc1	none
Cc1cccc(C(C)C)c1NC(=O)C1CCN(c2nc3ccccc3o2)CC1	none (no result: D1 antagonist, TRHR PAM, D1 potentiator, TRHR ag, D1 ag)
Cc1occc1C(=O)N(C)CC1CCCN(CCc2ccccc2F)C1 (stereo not given)	D1 antagonist -32
CCCCCCCCCCCCCCCCN1CCCC1	none (no result: D1 antagonist, TRHR PAM, D1 potentiator, TRHR ag, D1 ag)
Cc1ccc(NC(=O)COC(=O)CCCC2=NS(=O)(=O)c3ccccc3N2)cc1C	none
Cc1cccc(NC(=S)NC(=O)Cc2ccccc2)c1C	D1 ag 65.5
CCN1CCN(CCOc2cccc(Oc3ccccc3)c2)CC1	LDHA block -33
COc1cc(OC)cc(C(=O)Nc2ccc3oc(-c4ccncc4)nc3c2)c1	none (no result: D1 antagonist, TRHR PAM, D1 potentiator, TRHR ag, D1 ag)
COc1cccc(CNC(=O)COc2ccc3c(C)cc(=O)oc3c2)c1	none (no result: D1 antagonist, TRHR PAM, D1 potentiator, TRHR ag, D1 ag)
Cc1ccc(C)c(OCCC(=O)OCC(=O)N2CCN(S(=O)(=O)c3ccc(Cl)cc3)CC2)c1	none
CCOCCCNC(=O)C(Cc1ccccc1)NS(=O)(=O)c1ccc2c(c1)c(=O)n(C)c(=O)n2C (stereo not given)	none
COc1ccc(C2(O)CCN(CC(=O)Nc3nccs3)CC2)c(OC)c1	D1 antagonist -31
COc1ccc(NC(=O)C2CCN(c3nc4ccccc4nc3OC)CC2)cc1OC	none (no result: D1 antagonist, TRHR PAM, D1 potentiator, TRHR ag, D1 ag)
CCn1c(NCc2ccco2)nc2ccccc21	none
COc1ccc(CN(C)CC(=O)NC(=O)NCc2ccccc2)c(OC)c1	D1 antagonist -55
COc1ccc(-c2cc(CCCC(=O)NCCc3ccc(OC)cc3OC)no2)cc1	D1 antagonist -44
Cc1ccc(NC(=O)c2ccc(CSc3nnc(C)s3)cc2)cc1	D1 potentiator 35, D1 ag 125
CN(C)CC/C=C1\c2cc(F)ccc2CSc2ccccc21	D1 antagonist -93
CCC(CC)C(=O)N1CCN(Cc2nc3ccccc3c(=O)[nH]2)CC1	TRHR PAM 32
CCOc1ccc2oc(=O)cc(CN3CCN(CC(=O)N4CCC(C)CC4)CC3)c2c1	none (no result: D1 antagonist, TRHR PAM, D1 potentiator, TRHR ag, D1 ag)
O=C(CSc1nc2ccccc2o1)Nc1ccc(N2CCOCC2)cc1	D1 antagonist -44
Cc1ccc(NC(=O)[C@H](CSCc2ccccc2)N2Cc3ccccc3C2=O)cc1	D1 antagonist -34
CCn1nc(C)c(CNC(=O)c2ccc(OC3CCN(Cc4ccccn4)CC3)cc2)c1C	D1 antagonist -34
CC(C)(C)c1cc(C(F)(F)F)nc(SCCCNC(=O)c2ccco2)n1	D1 antagonist -38
O=C(NCCOc1ccccc1)c1cc(C(=O)NCCOc2ccccc2)cc([N+](=O)[O-])c1	D1 antagonist -40, LDHA block -45
Cc1ccc(CSCc2ccc(C(=O)NCCC(C)C)o2)cc1	none
Cc1cccc(C[C@H](C(=O)O)N2C(=O)c3ccc(C(=O)O)cc3C2=O)c1	D1 antagonist -31.8 (no result: LDHA block)
Cc1ccc(NC(=O)Nc2ccc3c(c2)N(C)C(=O)CS3)cc1C	D1 antagonist -44 (no result: D1 potentiator)
Cc1cc(NC(=O)CCSc2nc(-c3ccco3)cc(C(F)(F)F)n2)no1	D1 ag 55
CC(CNC(=O)CCCNC(=O)C1CC1)c1ccccc1 (stereo not given)	none (no result: D1 antagonist, TRHR PAM, D1 potentiator, TRHR ag, D1 ag)
CCCOC(=O)c1ccc2c(c1)C(=O)N(c1ccccc1)C2=O	D1 antagonist -35
O=C(NCCN1CCN(c2ccccc2)CC1)Nc1ccccc1Cl	none
Cc1ccccc1OCCOC(=O)c1ccc(S(=O)(=O)N2CCCC2)cc1	D1 antagonist -31
O=C(NCc1ccccc1)c1ccc(S(=O)(=O)N2CCCc3ccccc32)cc1	none
O=C(NC1CCCCC1)C(c1ccccc1)N(Cc1ccco1)C(=O)c1csnn1 (stereo not given)	none
COc1ccc(C2=C/C(=C\c3cccc(OC(C)=O)c3)C(=O)O2)cc1	D1 antagonist -31, D1 ag 81
Cc1csc(CNc2ncnc3ccc(-c4ccco4)cc23)c1	D1 antagonist -39 (no result: LDHA block)
CCCNc1nc(C)cc(-c2cc(C(=O)Nc3ccccc3)on2)n1	none (no result: D1 antagonist, TRHR PAM, D1 potentiator, TRHR ag, D1 ag)
COc1ccc(C(=O)NC(=S)NCCO)cc1I	none (no result: D1 antagonist, TRHR PAM, D1 potentiator, TRHR ag, D1 ag)
O=c1cc(/N=C/c2coc3c(ccc4ccccc43)c2=O)[nH]c(=S)[nH]1	D1 antagonist -31
CCC(OC(=O)c1ccco1)C(=O)NCc1ccc(C)cc1 (stereo not given)	D1 antagonist -76.8
CCCOc1c(Br)cc(C(=O)N2CCN(c3ncccn3)CC2)cc1OC	none (no result: D1 antagonist, TRHR PAM, D1 potentiator, TRHR ag, D1 ag)
O=C(c1cccs1)N1CCN(Cc2nc3ccccc3c(=O)[nH]2)CC1	none
COc1cc(CN2CCN(C(=O)c3ccc(-c4ccccc4)cc3)CC2)cc(OC)c1OC	TRHR PAM 33
CCOC(=O)c1ccc(CN(Cc2ccc(Cl)cc2Cl)S(=O)(=O)c2ccc(F)c(C)c2)cc1	D1 antagonist -32, D1 ag 45
CC1=NOC(=O)/C1=C\c1ccc(-c2cccc(Cl)c2)o1	D1 antagonist -51.4
CC(=O)N1N=C(c2ccc(NS(=O)(=O)c3ccccc3)cc2)CC1c1ccco1 (stereo not given)	D1 antagonist -36
O=C(Nc1ccc2nc(SCC(=O)N3CCOCC3)sc2c1)c1ccc(Cl)cc1	D1 antagonist -38
